Test results reported in PubChem BioAssay (Tox21).
Results filed as inconclusive are left out. Activity calls are given as the source filed them. Unless noted, calls follow the shape of the dose curve; as a rule, active = well fitted curve in the direction sought with a large enough effect in the repeat runs; inconclusive = weak or mixed curves; inactive = no such curve, though single readings can be large; an effect the other way counts as inactive or inconclusive.

Tests used:
[1] = qHTS assay to identify small molecule antagonists of the thyroid receptor (TR) signaling pathway - cell viability counter screen (AID 743064); also: nearly all actives have a fitted effect of over 50% in size
Summary of the method: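 CellTiter-Fluor readout, 30 min at 37 °C/5% CO2, following 23.5 h incubation of GH3.TRE-Luc cells with test compound and 1 nM T3 (final).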

[2] = qHTS assay to identify small molecule antagonists of the thyroid receptor (TR) signaling pathway (AID 743065); also: series mostly up to about 70 µM; nearly all actives have a fitted effect of over 55% in size
Summary of the method: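 GH3.TRE-Luc rat pituitary cells (two TREs driving luciferase) were dosed with compound, then stimulated with 1 nM T3 (final) for 23.5 h at 37 C. ONE-Glo luminescence was the read-out, with CellTiter-Fluor fluorescence as the cytotoxicity counter-screen.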

[3] = tested on: thyroid hormone receptor (rat, GH3 cells); test: qHTS assay to identify small molecule agonists of the thyroid receptor (TR) signaling pathway (AID 743066; calls by dose curve)
[4] = molecular target: Estrogen receptor (Homo sapiens) (UniProt P03372); test: qHTS assay to identify small molecule antagonists of the estrogen receptor alpha (ER-alpha) signaling pathway (AID 743069; active = well fitted curve in the direction sought with a large enough effect in the signal ratio in the repeat runs, not every such curve was filed as active; the % refers to the signal ratio)
Summary of the method: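 HEK293 ER-alpha-UAS-bla GripTite cells, held overnight in 2% charcoal-stripped FBS, 5,000 cells/well, preincubated 4 h, then compound plus 17beta-estradiol for 18 h at 37C. Beta-lactamase read by LiveBLAzer B/G FRET substrate, 2 h at room temperature.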

[5] = qHTS assay to identify small molecule antagonists of the estrogen receptor alpha (ER-alpha) signaling pathway - cell viability counter screen (AID 743074; calls by dose curve;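 also: HEK293 cells carrying ER-alpha-UAS-bla reporter stimulated with 17beta-estradiol; nearly all actives have a fitted effect of over 45% in size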)
[6] = molecular target: Estrogen receptor (Homo sapiens) (UniProt P03372); test: qHTS assay to identify small molecule agonists of the estrogen receptor alpha (ER-alpha) signaling pathway (AID 743075; calls by dose curve)
[7] = molecular target: Estrogen receptor (Homo sapiens) (UniProt P03372); test: qHTS assay to identify small molecule agonists of the estrogen receptor alpha (ER-alpha) signaling pathway using the BG1 cell line (AID 743079); also: nearly all actives have a fitted effect of over 20% in size
[8] = qHTS assay to identify small molecule antagonists of the estrogen receptor alpha (ER-alpha) signaling pathway using the BG1 cell line (AID 743080; calls by dose curve;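 also: BG1 cells stimulated with 17beta-estradiol alongside compound; series mostly up to about 70 µM; nearly all actives have a fitted effect of over 25% in size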)
Summary of the method: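 Seeding, 24 h rest, compound transfer from DMSO, 17beta-estradiol addition, 21.5 h incubation, CellTiter-Fluor (30 min, 37 C), then ONE-Glo (30 min, room temperature): this sequence was run on BG1-Luc-4E2 reporter cells.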

[9] = qHTS assay to identify small molecule antagonists of the estrogen receptor alpha (ER-alpha) signaling pathway using the BG1 cell line - cell viability counter screen (AID 743081);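 also: compound given together with 17beta-estradiol as the ER stimulus; series mostly up to about 70 µM; nearly all actives have a fitted effect of over 45% in size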
Aromatase (Homo sapiens) = Aromatase (Homo sapiens) (UniProt P11511); test: qHTS assay to identify aromatase inhibitors (AID 743083); also: series mostly up to about 70 µM; nearly all actives have a fitted effect of over 55% in size
[10] = qHTS assay to identify aromatase inhibitors - cell viability counter screen (AID 743084);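 also: cells stimulated with testosterone during compound exposure; nearly all actives have a fitted effect of over 55% in size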
[11] = molecular target: Aryl hydrocarbon receptor (Homo sapiens) (UniProt P35869); test: qHTS assay to identify small molecule that activate the aryl hydrocarbon receptor (AhR) signaling pathway (AID 743085);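 also: HG2L7.5c1 human HepG2 liver cells with stably integrated DRE-driven firefly reporter; series mostly up to about 70 µM; nearly all actives have a fitted effect of over 15% in size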
Summary of the method: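 Stably transfected human liver carcinoma cells (HG2L7.5c1; 20 DRE-firefly luciferase) were incubated 5 h, dosed, and kept 24 h at 37C. Agonism was scored from increased luciferase luminescence.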

[12] = qHTS assay to identify small molecule that activate the aryl hydrocarbon receptor (AhR) signaling pathway - cell viability counter screen (AID 743086);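 also: HepG2 liver cells carrying the AhR DRE luciferase reporter; series mostly up to about 70 µM; nearly all actives have a fitted effect of over 45% in size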
Summary of the method: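 HepG2-AhR-luc (HG2L7.5c1) cells, 4000/well, treated 24 h at 37 C with compound; viability measured as CellTiter-Fluor fluorescence after 30 min in the same wells as the luciferase read.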

[13] = molecular target: Peroxisome proliferator-activated receptor gamma (Homo sapiens) (UniProt P37231); test: qHTS assay to identify small molecule agonists of the peroxisome proliferator-activated receptor gamma (PPARg) signaling pathway (AID 743094; active = well fitted activation curve with a large enough effect in the signal ratio in the repeat runs, not every such curve was filed as active; the % refers to the signal ratio)
Summary of the method: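 Beta-lactamase FRET fluorescence was the read-out after a 1 h room-temperature substrate step, following 17 h compound treatment at 37C of HEK293H cells expressing a UAS-driven bla reporter responsive to PPARg.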

[14] = qHTS assay to identify small molecule antagonists of the peroxisome proliferator-activated receptor gamma (PPARg) signaling pathway - cell viability counter screen (AID 743194); also: nearly all actives have a fitted effect of over 55% in size
Summary of the method: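 Cytotoxicity counter screen in PPARg-bla HEK293H cells, same wells as reporter assay. Compounds plus 50 nM rosiglitazone (final) for 17 h at 37 C, then viability read by CellTiter-Glo luminescence.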

[15] = qHTS assay for small molecule agonists of the antioxidant response element (ARE) signaling pathway - cell viability counter screen (AID 743203; calls by dose curve; also: nearly all actives have a fitted effect of over 55% in size)
Summary of the method: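 HepG2 cells carrying ARE-driven beta-lactamase; 2,000 cells/well; 5 hrs plating; compound pinned from DMSO; 16 hrs 37C/5% CO2; CellTiter-Glo added; 30 min RT; luminescence.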

[16] = qHTS assay for small molecule activators of the heat shock response signaling pathway - cell viability counter screen (AID 743209); also: nearly all actives have a fitted effect of over 50% in size
Summary of the method: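 Luminescence from CellTiter-Glo, added after the beta-lactamase FRET read, gave the viability signal. Cells were HSE-bla HeLa treated with DMSO-dissolved compounds for 5 h at 37 C following overnight plating.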

[17] = qHTS assay for small molecule activators of the heat shock response signaling pathway (AID 743210; active = well fitted activation curve with a large enough effect in the signal ratio in the repeat runs, with a control signal flat, not every such curve was filed as active; the % refers to the signal ratio; also: series mostly up to about 63 µM)
Summary of the method: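 HSE-bla HeLa cells (beta-lactamase reporter under heat shock response elements), plated overnight, then exposed to compounds 5 h at 37 C; LiveBLAzer B/G FRET substrate added, 2.5 h at room temperature, fluorescence intensity read.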

[18] = qHTS assay for small molecule agonists of the antioxidant response element (ARE) signaling pathway (AID 743202; active = well fitted activation curve with a large enough effect in the signal ratio in the repeat runs, not every such curve was filed as active; the % refers to the signal ratio)
Summary of the method: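 ARE-bla HepG2 cells (beta-lactamase reporter under the antioxidant response element), plated 5 hours, then exposed to compounds 16 hours at 37 C. LiveBLAzer B/G FRET substrate added for 2 hours at room temperature; fluorescence intensity read.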

[19] = molecular target: Peroxisome proliferator-activated receptor gamma (Homo sapiens) (UniProt P37231); test: qHTS assay to identify small molecule antagonists of the peroxisome proliferator-activated receptor gamma (PPARg) signaling pathway (AID 743191; calls by dose curve; also: series mostly up to about 63 µM; nearly all actives have a fitted effect of over 30% in size)
Summary of the method: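 GeneBLAzer PPARg UAS-bla HEK293H cells, 5 h post-plating, exposed to compounds 17 h at 37C. LiveBLAzer B/G FRET substrate added for 1 h at room temperature; beta-lactamase reporter read by fluorescence intensity.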
% is scaled to controls: 0 for no effect and ±100 for the full control effect.

Sequence of Estrogen receptor (Homo sapiens) (P03372 whole entry, looked up): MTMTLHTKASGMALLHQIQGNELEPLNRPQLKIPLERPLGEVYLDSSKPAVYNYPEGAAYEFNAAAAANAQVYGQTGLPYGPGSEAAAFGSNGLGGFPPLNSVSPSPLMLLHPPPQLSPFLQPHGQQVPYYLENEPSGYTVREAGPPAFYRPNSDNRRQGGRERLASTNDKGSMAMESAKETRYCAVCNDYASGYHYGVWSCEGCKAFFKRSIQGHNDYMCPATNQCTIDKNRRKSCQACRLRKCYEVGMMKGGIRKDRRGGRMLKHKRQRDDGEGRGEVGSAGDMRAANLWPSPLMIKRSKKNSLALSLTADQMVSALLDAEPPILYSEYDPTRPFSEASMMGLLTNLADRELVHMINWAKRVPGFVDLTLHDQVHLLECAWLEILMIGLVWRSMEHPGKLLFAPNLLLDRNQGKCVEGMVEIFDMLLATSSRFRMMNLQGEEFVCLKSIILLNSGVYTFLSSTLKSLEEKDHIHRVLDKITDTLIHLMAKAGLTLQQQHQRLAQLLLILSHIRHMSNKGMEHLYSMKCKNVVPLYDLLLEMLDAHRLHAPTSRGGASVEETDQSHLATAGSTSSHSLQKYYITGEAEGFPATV
Sequence of Aromatase (Homo sapiens) (P11511 whole entry, looked up): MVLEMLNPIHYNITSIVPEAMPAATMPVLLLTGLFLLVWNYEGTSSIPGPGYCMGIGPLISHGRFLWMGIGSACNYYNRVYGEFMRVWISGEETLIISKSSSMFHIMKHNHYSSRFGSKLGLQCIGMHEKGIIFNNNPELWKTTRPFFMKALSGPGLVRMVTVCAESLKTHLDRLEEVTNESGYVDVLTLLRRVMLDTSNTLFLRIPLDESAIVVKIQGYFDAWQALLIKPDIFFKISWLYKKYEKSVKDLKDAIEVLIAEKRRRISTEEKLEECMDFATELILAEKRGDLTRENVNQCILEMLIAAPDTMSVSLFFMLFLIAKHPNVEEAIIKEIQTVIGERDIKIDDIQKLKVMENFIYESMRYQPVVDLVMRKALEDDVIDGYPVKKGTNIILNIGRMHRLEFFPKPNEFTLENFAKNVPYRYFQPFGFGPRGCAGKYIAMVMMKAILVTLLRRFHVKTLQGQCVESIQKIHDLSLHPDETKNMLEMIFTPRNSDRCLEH
Sequence of Aryl hydrocarbon receptor (Homo sapiens) (P35869 whole entry, looked up): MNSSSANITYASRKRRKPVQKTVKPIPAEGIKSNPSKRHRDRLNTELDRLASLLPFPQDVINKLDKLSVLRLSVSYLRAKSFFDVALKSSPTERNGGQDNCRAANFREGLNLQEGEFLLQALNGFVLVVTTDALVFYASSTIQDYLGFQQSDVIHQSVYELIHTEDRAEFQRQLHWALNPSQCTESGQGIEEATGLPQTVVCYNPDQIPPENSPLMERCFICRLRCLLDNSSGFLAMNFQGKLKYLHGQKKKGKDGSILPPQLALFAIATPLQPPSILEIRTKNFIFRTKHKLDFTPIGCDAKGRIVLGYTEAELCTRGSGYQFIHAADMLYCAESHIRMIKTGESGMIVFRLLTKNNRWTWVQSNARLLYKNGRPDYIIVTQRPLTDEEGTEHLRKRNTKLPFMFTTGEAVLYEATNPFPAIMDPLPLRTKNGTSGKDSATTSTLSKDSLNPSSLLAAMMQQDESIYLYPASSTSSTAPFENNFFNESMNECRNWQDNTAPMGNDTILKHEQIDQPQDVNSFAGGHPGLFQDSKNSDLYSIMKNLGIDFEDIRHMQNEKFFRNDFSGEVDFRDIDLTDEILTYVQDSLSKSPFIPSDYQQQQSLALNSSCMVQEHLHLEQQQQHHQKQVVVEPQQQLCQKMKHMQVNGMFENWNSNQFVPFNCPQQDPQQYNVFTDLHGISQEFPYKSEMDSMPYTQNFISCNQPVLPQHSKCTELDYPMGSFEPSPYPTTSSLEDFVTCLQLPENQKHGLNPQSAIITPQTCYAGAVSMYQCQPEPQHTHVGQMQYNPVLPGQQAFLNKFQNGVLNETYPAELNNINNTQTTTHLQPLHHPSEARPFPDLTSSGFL
Sequence of Peroxisome proliferator-activated receptor gamma (Homo sapiens) (P37231 whole entry, looked up): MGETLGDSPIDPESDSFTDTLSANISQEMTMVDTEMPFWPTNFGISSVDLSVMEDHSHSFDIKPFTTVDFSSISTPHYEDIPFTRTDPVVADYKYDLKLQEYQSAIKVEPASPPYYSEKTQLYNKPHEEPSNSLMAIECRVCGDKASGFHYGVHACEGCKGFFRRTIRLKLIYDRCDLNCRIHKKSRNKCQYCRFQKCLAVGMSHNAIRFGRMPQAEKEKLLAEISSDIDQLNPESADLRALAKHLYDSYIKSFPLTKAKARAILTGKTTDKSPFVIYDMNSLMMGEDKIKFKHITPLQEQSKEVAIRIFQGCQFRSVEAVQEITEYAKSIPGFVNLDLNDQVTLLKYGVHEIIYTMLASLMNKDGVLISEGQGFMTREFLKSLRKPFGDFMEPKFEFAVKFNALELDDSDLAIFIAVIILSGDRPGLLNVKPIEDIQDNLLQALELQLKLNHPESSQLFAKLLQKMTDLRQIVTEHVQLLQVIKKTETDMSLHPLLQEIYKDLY

CCC(=O)OC(=O)CC
inactive: Potency [1] | Potency [2] | outcome [3] | Potency [4] | Potency [5] | Potency [6] | Potency [7] | Potency [8] | Potency [9] | Potency (Aromatase (Homo sapiens)) | Potency [10] | Potency [11] | Potency [12] | Potency [13] | Potency [14] | Potency [15] | Potency [16] | Potency [17]

O=[N+]([O-])c1cccc(C(F)(F)F)c1
inactive: Potency [1] | Potency [2] | outcome [3] | Potency [4] | Potency [5] | Potency [6] | Potency [7] | Potency [8] | Potency [9] | Potency (Aromatase (Homo sapiens)) | Potency [10] | Potency [11] | Potency [13] | Potency [18] | Potency [15] | Potency [16] | Potency [17]

CCCCCCOC(=O)C(C)CC (stereo unspecified)
inactive: Potency [1] | Potency [2] | outcome [3] | Potency [4] | Potency [5] | Potency [6] | Potency [7] | Potency [8] | Potency [9] | Potency (Aromatase (Homo sapiens)) | Potency [10] | Potency [11] | Potency [13] | Potency [14] | Potency [15] | Potency [16] | Potency [17]

O=C(O)O
inactive: activity change, negative = cytotoxic [1] -0.346% [at 8.44 µM] | activity, negative = inhibition [2] -9.25% [at 8.44 µM] | activation [3] 0.119% [at 8.08 µM] | activity, negative = inhibition [4] -5.09% [at 6.71 µM] | activity, negative = cytotoxicity [5] 16.5% [at 6.72 µM] | activation [6] -2.02% [at 6.71 µM] | activity change, negative = inhibition [8] 10.7% [at 8.47 µM] | activity change, negative = cytotoxicity [9] -13.4% [at 8.47 µM] | activity, negative = inhibition (Aromatase (Homo sapiens)) -0.932% [at 8.47 µM] | activity change, negative = cytotoxicity [10] -13.2% [at 8.47 µM] | activation [11] -1.17% [at 8.47 µM] | viability change, negative = cytotoxic [12] -24.2% [at 8.47 µM] | activation [13] -5.02% [at 7.08 µM] | activation [18] -11.2% [at 8.36 µM] | viability change, negative = cytotoxic [15] 6.5% [at 8.36 µM]

OC1CCCc2ccccc21 (stereo unspecified)
inactive: Potency [1] | Potency [2] | outcome [3] | Potency [4] | Potency [5] | Potency [6] | Potency [7] | Potency [8] | Potency [9] | Potency (Aromatase (Homo sapiens)) | Potency [10] | Potency [11] | Potency [12] | Potency [13] | Potency [19] | Potency [14] | Potency [18] | Potency [15] | Potency [16] | Potency [17]

CC(=O)CC(=O)Nc1ccc(S(=O)(=O)O)cc1
inactive: Potency [1] | Potency [2] | outcome [3] | Potency [4] | Potency [5] | Potency [6] | Potency [7] | Potency [8] | Potency [9] | Potency (Aromatase (Homo sapiens)) | Potency [10] | Potency [11] | Potency [13] | Potency [19] | Potency [14] | Potency [18] | Potency [15] | Potency [16] | Potency [17]

C=Cc1cccc(C)c1
inactive: Potency [1] | Potency [2] | outcome [3] | Potency [4] | Potency [5] | Potency [6] | Potency [7] | Potency [8] | Potency [9] | Potency (Aromatase (Homo sapiens)) | Potency [10] | Potency [11] | Potency [12] | Potency [13] | Potency [14] | Potency [15] | Potency [16] | Potency [17]

CCCCCCCC
inactive: Potency [1] | Potency [2] | outcome [3] | Potency [4] | Potency [5] | Potency [8] | Potency [9] | Potency (Aromatase (Homo sapiens)) | Potency [10] | Potency [11] | Potency [12] | Potency [14] | Potency [18] | Potency [15] | Potency [16] | Potency [17]

OC1CCC(C2CCCCC2)CC1 (stereo unspecified)
inactive: Potency [1] | Potency [2] | outcome [3] | Potency [4] | Potency [5] | Potency [6] | Potency [8] | Potency [9] | Potency (Aromatase (Homo sapiens)) | Potency [10] | Potency [11] | Potency [13] | Potency [14] | Potency [15] | Potency [16] | Potency [17]

CC(C)NC[C@@H](O)COc1ccc(CC(N)=O)cc1
inactive: Potency [1] | Potency [2] | outcome [3] | Potency [4] | Potency [5] | Potency [6] | Potency [7] | Potency [8] | Potency [10] | Potency [11] | Potency [12] | Potency [13] | Potency [14] | Potency [18] | Potency [15] | Potency [16] | Potency [17]

FC(F)(F)c1cccc(Cl)c1
inactive: Potency [1] | Potency [2] | outcome [3] | Potency [4] | Potency [5] | Potency [6] | Potency [7] | Potency [8] | Potency [9] | Potency (Aromatase (Homo sapiens)) | Potency [10] | Potency [11] | Potency [14] | Potency [18] | Potency [15] | Potency [16]

CN(C)Cc1ccccc1O
inactive: Potency [1] | Potency [2] | outcome [3] | Potency [4] | Potency [5] | Potency [6] | Potency [7] | Potency [8] | Potency [9] | Potency (Aromatase (Homo sapiens)) | Potency [10] | Potency [11] | Potency [12] | Potency [13] | Potency [14] | Potency [18] | Potency [15] | Potency [16] | Potency [17]

CC(C)(C)CC(C)(C)c1ccc(Nc2ccc(C(C)(C)CC(C)(C)C)cc2)cc1
inactive: activity change, negative = cytotoxic [1] 10.6% [at 8.44 µM] | activity, negative = inhibition [2] 9.26% [at 8.44 µM] | activation [3] 1.29% [at 8.08 µM] | activity, negative = inhibition [4] -8.94% [at 6.71 µM] | activity, negative = cytotoxicity [5] -17.2% [at 6.72 µM] | activation [6] -3.98% [at 6.71 µM] | activation [7] -8.83% [at 8.47 µM] | activity change, negative = inhibition [8] 1.65% [at 8.47 µM] | activity change, negative = cytotoxicity [9] 8.25% [at 8.47 µM] | activity, negative = inhibition (Aromatase (Homo sapiens)) -0.995% [at 8.47 µM] | activity change, negative = cytotoxicity [10] 3.33% [at 8.47 µM] | activation [11] -2.79% [at 8.47 µM] | activation [13] 0.247% [at 7.08 µM] | activity change, negative = cytotoxicity [14] -4.03% [at 5.95 µM] | activation [18] -4.99% [at 8.36 µM] | viability change, negative = cytotoxic [15] 7.42% [at 8.36 µM] | activity change, negative = cytotoxicity [16] 7.93% [at 5.95 µM] | activation [17] 0.375% [at 5.95 µM]

O=C(O)c1ccc2cc(C(=O)O)ccc2c1
inactive: Potency [1] | Potency [2] | outcome [3] | Potency [4] | Potency [5] | Potency [6] | Potency [7] | Potency [8] | Potency [9] | Potency (Aromatase (Homo sapiens)) | Potency [10] | Potency [11] | Potency [12] | Potency [13] | Potency [19] | Potency [14] | Potency [18] | Potency [15] | Potency [16] | Potency [17]
